# From paper PMC12280212
# Target: PPIA (UniProt P62937)
# Assay: cross-linking mass spectrometry
# Conditions: DSSO, in cells
# PPIA, sequence (P62937 whole entry): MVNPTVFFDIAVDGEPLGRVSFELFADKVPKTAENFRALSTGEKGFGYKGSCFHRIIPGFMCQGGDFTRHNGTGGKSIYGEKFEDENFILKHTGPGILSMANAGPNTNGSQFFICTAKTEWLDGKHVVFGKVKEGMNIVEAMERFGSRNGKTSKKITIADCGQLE
# YWHAQ, P27348, sequence (P27348 whole entry): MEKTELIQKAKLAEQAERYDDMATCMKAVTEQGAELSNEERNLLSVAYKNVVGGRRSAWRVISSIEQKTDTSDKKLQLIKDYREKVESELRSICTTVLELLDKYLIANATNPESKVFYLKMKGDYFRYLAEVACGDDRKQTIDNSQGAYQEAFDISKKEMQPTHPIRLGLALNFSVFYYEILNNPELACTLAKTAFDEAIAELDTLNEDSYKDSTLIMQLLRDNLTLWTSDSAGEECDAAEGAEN
# ENO1, P06733, sequence (P06733 whole entry): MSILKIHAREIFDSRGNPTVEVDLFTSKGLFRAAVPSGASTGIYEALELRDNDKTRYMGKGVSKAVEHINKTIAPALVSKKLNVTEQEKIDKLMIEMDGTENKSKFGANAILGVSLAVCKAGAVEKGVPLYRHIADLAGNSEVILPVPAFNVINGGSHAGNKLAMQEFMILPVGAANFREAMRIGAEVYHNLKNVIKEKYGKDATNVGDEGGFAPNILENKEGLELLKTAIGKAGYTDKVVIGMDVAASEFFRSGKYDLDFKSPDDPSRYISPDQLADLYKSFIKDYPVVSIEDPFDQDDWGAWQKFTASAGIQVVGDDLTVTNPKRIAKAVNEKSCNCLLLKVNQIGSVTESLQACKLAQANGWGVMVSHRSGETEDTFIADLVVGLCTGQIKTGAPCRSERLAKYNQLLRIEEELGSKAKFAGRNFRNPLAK
# GAPDH, P04406, sequence (P04406 whole entry): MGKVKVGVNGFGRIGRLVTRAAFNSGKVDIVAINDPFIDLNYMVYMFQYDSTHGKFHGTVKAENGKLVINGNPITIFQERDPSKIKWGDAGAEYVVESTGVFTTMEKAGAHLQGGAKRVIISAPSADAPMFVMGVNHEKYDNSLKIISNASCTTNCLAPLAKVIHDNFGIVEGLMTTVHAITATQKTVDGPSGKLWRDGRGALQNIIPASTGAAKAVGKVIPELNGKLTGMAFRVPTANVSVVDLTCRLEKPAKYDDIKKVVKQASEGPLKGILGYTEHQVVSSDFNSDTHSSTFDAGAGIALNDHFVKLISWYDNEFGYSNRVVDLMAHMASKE
# YWHAB, P31946, sequence (P31946 whole entry): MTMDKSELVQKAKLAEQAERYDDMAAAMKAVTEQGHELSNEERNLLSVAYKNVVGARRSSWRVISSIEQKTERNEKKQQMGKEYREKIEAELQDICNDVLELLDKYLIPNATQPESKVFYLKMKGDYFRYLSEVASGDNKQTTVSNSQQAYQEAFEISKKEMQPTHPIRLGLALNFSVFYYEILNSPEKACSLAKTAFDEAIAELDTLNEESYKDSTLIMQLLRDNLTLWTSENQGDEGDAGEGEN
row,Substance,cross-linked residues
1,"GAPDH, P04406",K251 - K76
2,"ENO1, P06733",K256 - K82
3,"VIM, P08670",K445 - K76

# Target: RRBP1 (UniProt Q9P2E9)
# Assay: cross-linking mass spectrometry
# Conditions: DSSO, in cells
row,Substance,cross-linked residues
1,"RPL31, P62899",K91 - K261
2,"RPL10A, P62906",K130 - K261
3,"LRRC59, Q96AG4",K180 - K261
4,"RPL11, P62913",K67 - K270
5,"SEC61B, P60468",K20 - K261

# Target: YWHAZ (UniProt P63104)
# Assay: cross-linking mass spectrometry
# Conditions: DSSO, in cells
row,Substance,cross-linked residues
1,"YWHAB, P31946",K11 - K85
2,"YWHAQ, P27348",K9 - K85
3,"S100A6, P06703",K26 - K157
